Measured values reported in PubChem BioAssay AID1259343 (VanderVen Lab, College of Veterinary Medicine, Cornell …, 2017).
About 2,900 (47%) of roughly 6,200 compounds were called active. So high a share suggests a set chosen from earlier hits. Some of the results follow. A number with no mark means an inactive call. Rule as the data show it: active = inhibition above about 50%; inactive = the rest.

Assay: Mycobacterium tuberculosis growth inhibition, primary screen (AID 1259343)
Conditions: inhibition: at 10 µM, active compounds read high; outcome: 10 uM
In the case of `COc1cccc(-c2cc(N)c(=O)n(Cc3ccc(C(F)(F)F)cc3)n2)c1`, the inhibition is reported as 22.8%. `CCC(C)(C)NC(=O)c1ccc2c(c1)S(=O)(=O)c1ccccc1C2=O` showed an inhibition of 14.8%. With `COc1ccc(OCCN2CCN(c3ccc([N+](=O)[O-])cc3)CC2)cc1` the inhibition was 90.8% (active). In the case of `COCCCCC(=O)Nc1cc(C(F)(F)F)[nH]n1`, the inhibition is reported as 78% (active). With `CNc1nnc(SCc2cccc(Cl)c2)s1` the inhibition was 23.8%. With `CC1(C)OC(=O)C(=C2C3C4CC5C2C2C3CC4C52)C(=O)O1` (configuration not stated) the inhibition was 35.6%. For `CN(Cc1ccc(-c2ccc(Cl)cc2)o1)C(=O)CNC(=O)c1ccccc1`, the inhibition was 72.2% (active). Work on `COCC(C)NC(=O)c1ccc(CSc2ccccc2)o1` (configuration not stated) yielded an inhibition of -22.4%. `COc1ccc(C(C)NC(=O)c2ccco2)cc1F` (configuration not stated) showed an inhibition of 15.9%. In the case of `CN1CCc2c(sc(NC(=O)c3ccccc3)c2-c2nc3ccccc3s2)C1`, the inhibition is reported as 29.3%. In the case of `Cc1cc(C(C)(C)CC(C)(C)C)ccc1OCCOCC[N+](C)(C)Cc1ccccc1`, the inhibition is reported as 87.5% (active). Work on `CC(C)c1ccc(Nc2cc3c(cn2)cc(-c2cccnc2)n3C)cc1` yielded an inhibition of 47.9%. Work on `CC(=O)CSc1nc2sc(C)c(C)c2c(=O)n1C1CCCCC1` yielded an inhibition of 12%. `CN(C)C(=O)c1csc(-c2csc(NCC3CCC3)n2)c1` gave an inhibition of 38.9%. With `Cc1ccc(OCc2cc(C(=O)NC(C)c3nc(-c4ccccc4)no3)no2)cc1C` (configuration not stated) the inhibition was 23%. For `CCCc1cc(=O)[nH]c(-n2nc(C)cc2NC(=O)c2ccccc2[N+](=O)[O-])n1`, the inhibition was 101% (active). For `CC(C)Cc1noc(Cn2cc(I)cn2)n1`, the inhibition was 91.5% (active). For `Cc1ccc(CN(C)Cc2nc(CC3CC3)no2)o1`, the inhibition was “inactive”. With `Clc1cccc(COc2ccc3c(C4CC4)noc3n2)c1` the inhibition was 76.8% (active). In the case of `Cc1ccc(-c2c(N)n[nH]c2C(F)(F)F)cc1`, the inhibition is reported as 32%. For `COc1cccc(-c2ccccc2NC(=O)C2CCN(Cc3cnc(C)nc3)CC2)c1`, the inhibition was 33%. In the case of `FC(F)Oc1ccc(-c2csc(=Nc3cccnc3)n2CC2CCCO2)cc1` (configuration not stated), the inhibition is reported as 38.5%. Compound `Cc1ccc(C(=O)N2CCCC(C(=O)c3cccc4ccccc34)C2)s1` (configuration not stated) has an inhibition of 11.3%. For `S=C(NCC1CCCO1)Nc1ccc(N2CCCCC2)cc1` (configuration not stated), the inhibition was 60.7% (active). For `Clc1ccc(C(Cn2ccnc2)OCc2c(Cl)cccc2Cl)c(Cl)c1` (configuration not stated), the inhibition was -47.1%. Compound `Cc1sc(NC(=O)CC2(CC(=O)O)CCCCC2)c(C#N)c1C` has an inhibition of -8.62%. `O=C(CC1SC(=NCc2ccco2)NC1=O)Nc1ccc(OC(F)(F)F)cc1` (configuration not stated) showed an inhibition of 21.7%. In the case of `Cn1cccc1C(=O)OCc1nc2scc(-c3ccccc3)c2c(=O)[nH]1`, the inhibition is reported as 37.5%. In the case of `O=C(CCn1cncn1)Nc1ccc2c(c1)CCC2`, the inhibition is reported as 87.1% (active). With `Cc1ccccc1Cn1c(C)c(C(=O)NCc2ccccc2C(F)(F)F)sc1=O` the inhibition was 65.1% (active). In the case of `NC(=O)c1ccnc(N2CCN(Cc3ccc(Cl)c(Cl)c3)CC2)c1`, the inhibition is reported as 89.4% (active). `COc1cccc(C(=O)Nc2ccc(Oc3ccc(F)cc3)nc2)c1OC` showed an inhibition of 45%. `O=C(NCCC1CC2CCC1C2)c1ccc(N2CCOCC2)nc1` (configuration not stated) showed an inhibition of 5.89%. In the case of `C(=Nn1c(-c2ccccc2)csc1=NCc1ccccc1)c1cccnc1`, the inhibition is reported as 28.2%. For `COc1ccc(NC(=O)Nc2cccc(-c3ccc(N4CCCC4)nn3)c2)cc1`, the inhibition was 66.1% (active). `Cc1c(C(=O)NCc2ccc(Cl)c(Cl)c2)sc(=O)n1Cc1cccc(F)c1` showed an inhibition of 41.3%. For `CCC(=O)Nc1sc2c(c1-c1nc3ccccc3s1)CCN(C(C)C)C2`, the inhibition was 100% (active). Compound `CN(CC1Cc2ccccc2O1)C(=O)c1cc(COc2ccc3ncccc3c2)on1` (configuration not stated) has an inhibition of 35.5%. For `Cc1ccn2c(=O)nc(SCc3ccc(Cl)c(Cl)c3)nc2c1`, the inhibition was 59% (active). Compound `Clc1ccc(C2CC(c3ccc(Cl)cc3)n3ncnc3N2)cc1` (configuration not stated) has an inhibition of -10.5%. `Clc1ccccc1CSCc1csc(Cc2ccc3c(c2)OCO3)n1` gave an inhibition of 11.8%. In the case of `COCC(C)NC(=O)c1cccc(Oc2cccc(C(F)(F)F)c2)c1` (configuration not stated), the inhibition is reported as 38.2%. `N#Cc1cc(C(=O)c2cc(Cl)cc(Cl)c2O)cn(-c2nccs2)c1=O` gave an inhibition of 25.4%. In the case of `Cc1cc(=O)[nH]c(-n2nc(C)cc2N)n1`, the inhibition is reported as 101% (active). `N#Cc1nc(C2CC2)oc1N1CCN(C(=O)Nc2ccccc2)CC1` showed an inhibition of 21.4%. With `Cc1ccc(CN2CCN(N=CC(Br)=Cc3ccccc3)CC2)c(C)c1` the inhibition was 98.3% (active). For `O=[N+]([O-])c1ccc(Cl)cc1NN=C1C2CC3CC1CC(O)(C3)C2`, the inhibition was 47.3%. In the case of `OC(c1cccc(F)c1)c1ncc(-c2ccc(Oc3ccccc3)cc2)[nH]1` (configuration not stated), the inhibition is reported as 89.6% (active). `Cc1nc(SCC(=O)N(C)Cc2ccsc2)c(C(N)=O)c(C)c1C` showed an inhibition of -7.74%. For `Cc1nc2sc3c(c2c(=O)o1)CCCCC3`, the inhibition was 102% (active). With `O=S(=O)(Nc1ccc(F)c(F)c1F)c1ccc(Cl)c2ncccc12` the inhibition was 63% (active). Work on `COc1ccc(CCNc2ncnc3[nH]ncc23)cc1` yielded an inhibition of 8.19%. In the case of `CCCC(=O)NC(=S)Nc1ccc2nn(-c3ccccc3)nc2c1`, the inhibition is reported as 79.1% (active). `N#Cc1c(F)cccc1NCCNc1nc2ccccc2o1` gave an inhibition of -5.14%. Compound `COc1cccc(NC(=O)N2CCC(Cc3ccc(F)cc3)CC2)c1` has an inhibition of 47.7%. For `O=C(NCC1CCCCO1)c1cc(COc2c(F)cccc2F)on1` (configuration not stated), the inhibition was 65.1% (active). In the case of `CC(C)(C)c1cc2nc(C(=O)O)cc(-c3ccc(Cl)cc3)n2n1`, the inhibition is reported as 83.5% (active). With `O=C(CC[N+](=O)[O-])OC[C@H]1O[C@@H](O)[C@H](OC(=O)CC[N+](=O)[O-])[C@@H](OC(=O)CC[N+](=O)[O-])[C@@H]1OC(=O)CC[N+](=O)[O-]` the inhibition was 82.8% (active). For `Cc1cc(C)[n+]2c(-c3ccccc3)csc2n1`, the inhibition was 80% (active). For `COc1ccc(/C=N\Nc2nc(-c3ccc4c(c3)OCCO4)cs2)cc1OC`, the inhibition was 85.6% (active). For `CN1C(=O)C(=Cc2cccc(OCc3ccccc3Cl)c2)C(=O)N(C)C1=O`, the inhibition was 14.1%. For `CCOC(=O)c1nn(-c2cccc(Cl)c2)c2nc(-c3cccs3)c(C#N)c(=O)n12`, the inhibition was 52.1% (active). Work on `O=C1C(=Cc2ccc(F)cc2)CSc2ccc(F)cc21` yielded an inhibition of 21.3%. With `CN(C)CCNc1cc(-c2ccccc2)nc2c(-c3ccccc3)cnn12` the inhibition was 70.7% (active). Compound `Cc1cccc(C(=O)O)c1O` has an inhibition of 23.2%. For `CC(C)c1ccc(NC(=O)c2ccc(-c3ccnn3C)c3ccoc23)cc1`, the inhibition was 77.8% (active). For `Cc1nc(-c2ccc(CCNC(=O)c3cc(F)cc(F)c3)s2)cs1`, the inhibition was 35.7%.
